# Assay results: PubChem BioAssay (EPA / NIEHS)
# Where “and” joins values, the source holds several entries; their conditions need not be identical. Equal entries are not always repeated. Inconclusive results are not listed. Calls of active or inactive are those of the source. The calls were made as follows: active = hit-call score of the fitted dose curve at least 0.9, where 1 is the maximum; inconclusive = response in the unintended direction; inactive = score below 0.9.
# Tests used:
# [1] = ATG_XTT_Cytotoxicity: Cytotoxicity Assessment in the Attagene TRANS-FACTORIAL HepG2 Assay (AID 2283584);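 as to AC50: cells exposed to compound for 24 h before reading; active means loss of viability signal versus DMSO baseline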
# Outline: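 Viability endpoint from XTT after 24 h chemical exposure of reporter-transfected human HepG2 liver cells; signal loss fitted relative to DMSO negative control.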
# [2] = TOX21_p53_BLA_p2_viability: Viability Assessment in the Tox21 HCT-116 p53 Agonism Beta-lactamase Assay, Phase 2 (AID 2283591);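 also: compound exposure lasted 16 h at 37 °C; actives lower the ATP signal meaning cytotoxicity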
# Outline: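 Cytotoxicity readout: CellTiter-Glo ATP luminescence, 30 min at room temperature, after the beta-lactamase read. Cells were HCT116 exposed 16 h at 37C to compounds pin-transferred at 217-fold dilution from DMSO stocks.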
# [3] = target: Cellular tumor antigen p53 (Homo sapiens) (UniProt P04637); assay: TOX21_p53_BLA_p2_ratio: Tox21 HCT-116 p53 Agonism Beta-lactamase Assay, Ratio, Phase 2 (AID 2283592)
# Outline: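 Gain-of-signal p53 agonism was scored from the beta-lactamase FRET ratio (460/530 nm, 405 nm excitation) in HCT116 cells treated 16 h at 37C, 5% CO2, with DMSO serving as negative control and baseline.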
# [4] = TOX21_p53_BLA_p3_viability: Viability Assessment in the Tox21 HCT-116 p53 Agonism Beta-lactamase Assay, Phase 3 (AID 2283593);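 also: cells exposed to compound for 16 h before reading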
# Outline: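 Cellular ATP was quantified by CellTiter-Glo luminescence, read after 30 min at room temperature. Beforehand, HCT116 cells (4000/well) received compound 5 h post-seeding, 217-fold diluted from DMSO, then incubated 16 h at 37C.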
# [5] = target: Cellular tumor antigen p53 (Homo sapiens) (UniProt P04637); assay: TOX21_p53_BLA_p3_ratio: Tox21 HCT-116 p53 Agonism Beta-lactamase Assay, Ratio, Phase 3 (AID 2283596)
# Outline: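 HCT116 p53-bla cells (4000/well) given compound in DMSO (217-fold dilution) after 5 h, incubated 16 h at 37C. CCF4-AM substrate 2 h at room temperature; 460/530 nm emission ratio, gain fitted against DMSO.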
# [6] = TOX21_p53_BLA_p4_viability: Viability Assessment in the Tox21 HCT-116 p53 Agonism Beta-lactamase Assay, Phase 4 (AID 2283597);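 also: hits lower the luminescence signal meaning cytotoxicity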
# Outline: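 Following a 16 h exposure at 37C, the treated HCT116 wells were first read for the FRET ratio. They were then lysed with CellTiter-Glo, and ATP luminescence was recorded after 30 min at room temperature.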
# [7] = TOX21_p53_BLA_p5_viability: Viability Assessment in the Tox21 HCT-116 p53 Agonism Beta-lactamase Assay, Phase 5 (AID 2283600)
# Outline: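 After the 460/530 nm beta-lactamase measurement, the wells received an ATP-detection luciferase reagent; signal was read 30 min later at RT. Compound treatment lasted 16 h on cells pre-incubated 5 h post-seeding.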
# [8] = target: Cellular tumor antigen p53 (Homo sapiens) (UniProt P04637); assay: TOX21_p53_BLA_p4_ratio: Tox21 HCT-116 p53 Agonism Beta-lactamase Assay, Ratio, Phase 4 (AID 2283601)
# Outline: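 Signal is the blue/green (460nm/530nm) ratio of cleaved versus uncleaved CCF4-AM substrate, read after 2 h substrate loading. Cells were HCT116 carrying the p53-responsive beta-lactamase reporter, dosed 16 h at 37C, 5% CO2; CellTiter-Glo measured in parallel.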
# [9] = target: Cellular tumor antigen p53 (Homo sapiens) (UniProt P04637); assay: TOX21_p53_BLA_p5_ratio: Tox21 HCT-116 p53 Agonism Beta-lactamase Assay, Ratio, Phase 5 (AID 2283599)
# Outline: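 Beta-lactamase reporter ratio (blue 460 nm over green 530 nm, 405 nm excitation) after 2 h CCF4-AM loading, in HCT-116 cells exposed 16 h at 37 C to compounds pinned at 217-fold dilution. Increases relative to DMSO baseline scored.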
# Chain of Cellular tumor antigen p53 (Homo sapiens) (P04637 whole entry, looked up): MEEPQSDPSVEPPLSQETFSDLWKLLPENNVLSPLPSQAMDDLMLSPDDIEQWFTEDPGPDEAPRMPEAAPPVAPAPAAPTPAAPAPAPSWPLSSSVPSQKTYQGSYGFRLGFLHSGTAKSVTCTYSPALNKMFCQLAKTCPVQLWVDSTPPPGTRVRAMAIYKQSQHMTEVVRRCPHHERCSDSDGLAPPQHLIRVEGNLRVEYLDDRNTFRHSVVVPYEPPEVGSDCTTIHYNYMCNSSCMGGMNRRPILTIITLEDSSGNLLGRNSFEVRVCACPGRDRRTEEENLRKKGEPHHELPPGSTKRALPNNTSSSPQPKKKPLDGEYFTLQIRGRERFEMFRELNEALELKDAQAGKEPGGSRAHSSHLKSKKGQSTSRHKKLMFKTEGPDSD
smiles,measurement,setting,value
CC(C)CC(C)(c1ccc(O)cc1)c1ccc(O)cc1,AC50,[1],25.9 µM (active)
same,AC50,[2],23.7 µM (active) and 75.4 µM (active)
same,AC50,[3],41.7 µM (active) and 71.7 µM (active)
same,AC50,[4],57.9 µM (active) and 73.5 µM (active)
same,AC50,[5],45.2 µM (active) and 86.9 µM (active)
same,AC50,[6],18.6 µM (active) and 46.2 µM (active)
same,AC50,[7],71.2 µM (active) and 81.4 µM (active)
same,AC50,[8],40.9 µM (active) and 55 µM (active)
C=CCN=C=S,outcome,[1],inactive
same,outcome,[2],inactive
same,outcome,[3],inactive
same,outcome,[4],inactive
same,outcome,[5],inactive
same,outcome,[6],inactive
same,outcome,[7],inactive
same,outcome,[8],inactive
CCOP(=S)(OCC)SCSc1cc(Cl)ccc1Cl,outcome,[1],inactive
same,outcome,[2],inactive
same,outcome,[3],inactive
same,outcome,[4],inactive
same,outcome,[7],inactive
COP(=S)(OC)Oc1cc(Cl)c(I)cc1Cl,AC50,[1],157 µM (active)
same,outcome,[2],inactive
same,AC50,[3],73.9 µM (active)
same,outcome,[4],inactive
same,AC50,[5],75.1 µM (active)
same,outcome,[6],inactive
same,outcome,[7],inactive
same,AC50,[8],87.3 µM (active)
O=S(=O)(c1ccc(Cl)cc1)c1cc(Cl)c(Cl)cc1Cl,outcome,[1],inactive
same,outcome,[2],inactive
same,outcome,[3],inactive
same,outcome,[4],inactive
same,outcome,[5],inactive
same,outcome,[7],inactive
same,outcome,[8],inactive
ClCCCCl,outcome,[1],inactive
same,outcome,[2],inactive
same,outcome,[3],inactive
same,outcome,[4],inactive
same,outcome,[6],inactive
same,outcome,[7],inactive
Clc1cc(C(Cl)(Cl)Cl)cnc1Cl,outcome,[1],inactive
same,outcome,[2],inactive
same,outcome,[3],inactive
same,outcome,[4],inactive
same,outcome,[5],inactive
same,outcome,[9],inactive
same,outcome,[7],inactive
same,outcome,[8],inactive
CCOc1cc(C=O)ccc1O,outcome,[1],inactive
same,outcome,[2],inactive
same,outcome,[3],inactive
same,outcome,[4],inactive
same,outcome,[5],inactive
same,outcome,[6],inactive
same,outcome,[7],inactive
same,outcome,[8],inactive
CCC[N+](CCC)(CCC)CCC,outcome,[1],inactive
same,outcome,[2],inactive
same,outcome,[3],inactive
same,outcome,[4],inactive
same,outcome,[5],inactive
same,outcome,[9],inactive
CCOC(=O)CC(=O)CCl,outcome,[1],inactive
same,outcome,[2],inactive
same,outcome,[3],inactive
same,outcome,[4],inactive
same,AC50,[5],77.9 µM (active)
same,outcome,[9],inactive
same,outcome,[8],inactive
CCC(C)(C#N)N=NC(C)(C#N)CC (configuration not stated),outcome,[1],inactive
same,outcome,[2],inactive
same,outcome,[3],inactive
same,outcome,[4],inactive
same,outcome,[6],inactive
same,outcome,[9],inactive
same,outcome,[7],inactive
N#CCCC(Br)(C#N)CBr (configuration not stated),outcome,[1],inactive
same,outcome,[2],inactive
same,outcome,[3],inactive
same,outcome,[4],inactive
same,AC50,[5],70.8 µM (active)
same,outcome,[6],inactive
same,outcome,[8],inactive
CCCCCCCCCCCCN(C)C,outcome,[1],inactive
same,outcome,[2],inactive
same,outcome,[3],inactive
same,outcome,[4],inactive
same,outcome,[5],inactive
same,outcome,[6],inactive
same,outcome,[7],inactive
CN(N=O)C(N)=O,outcome,[1],inactive
same,outcome,[2],inactive
same,outcome,[3],inactive
same,outcome,[4],inactive
same,outcome,[5],inactive
same,outcome,[9],inactive
same,outcome,[8],inactive
BrCc1ccc(Br)cc1,outcome,[1],inactive
same,outcome,[2],inactive
same,outcome,[3],inactive
same,outcome,[4],inactive
same,outcome,[9],inactive
same,outcome,[7],inactive
same,outcome,[8],inactive
CC1(C)[C@H](C(=O)O[C@H](C#N)c2cccc(Oc3ccccc3)c2)[C@@H]1/C=C(\Cl)C(F)(F)F,outcome,[1],inactive
same,outcome,[2],inactive
same,outcome,[3],inactive
same,outcome,[4],inactive
same,outcome,[8],inactive
CCOP(=S)(OCC)OP(=S)(OCC)OCC,outcome,[1],inactive
same,outcome,[2],inactive
same,outcome,[3],inactive
same,outcome,[4],inactive
same,outcome,[5],inactive
same,outcome,[6],inactive
same,outcome,[8],inactive
Cc1cc(Cl)ccc1O,outcome,[1],inactive
same,outcome,[2],inactive
same,outcome,[3],inactive
same,outcome,[5],inactive
same,outcome,[6],inactive
same,outcome,[9],inactive
same,outcome,[8],inactive
CCCCCCCCCCCCBr,outcome,[1],inactive
same,outcome,[2],inactive
same,outcome,[3],inactive
same,outcome,[4],inactive
same,outcome,[6],inactive
same,outcome,[7],inactive
same,outcome,[8],inactive
O=C(O)c1cc(I)cc(I)c1I,outcome,[1],inactive
same,outcome,[2],inactive
same,outcome,[3],inactive
same,outcome,[4],inactive
same,outcome,[6],inactive
same,outcome,[7],inactive
same,outcome,[8],inactive
O=C(NC(=O)c1c(F)cccc1F)Nc1cc(Cl)c(OC(F)(F)C(F)C(F)(F)F)cc1Cl (configuration not stated),outcome,[1],inactive
same,outcome,[2],inactive
same,outcome,[3],inactive
same,outcome,[4],inactive
same,outcome,[5],inactive
same,outcome,[6],inactive
same,outcome,[7],inactive
same,outcome,[8],inactive
Cc1cc(C(C)(C)c2ccc(O)c(C)c2)ccc1O,outcome,[1],inactive
same,outcome,[2],inactive
same,AC50,[3],30.2 µM (active)
same,outcome,[5],inactive
same,outcome,[6],inactive
same,outcome,[9],inactive
same,outcome,[7],inactive
same,AC50,[8],41.9 µM (active)
CCOP(=S)(OCC)Oc1ccc(Cl)cc1Cl,outcome,[1],inactive
same,outcome,[2],inactive
same,outcome,[3],inactive
same,outcome,[4],inactive
same,outcome,[5],inactive
same,outcome,[9],inactive
same,outcome,[7],inactive
same,outcome,[8],inactive
CC(C)(C)c1cc([N+](=O)[O-])cc(C(C)(C)C)c1O,outcome,[1],inactive
same,AC50,[2],46.1 µM (active)
same,AC50,[3],3.81 µM (active)
same,outcome,[4],inactive
same,AC50,[5],4.47 µM (active)
same,AC50,[6],46.1 µM (active)
same,outcome,[7],inactive
same,AC50,[8],46.1 µM (active)
O=[N+]([O-])c1c2ccccc2cc2ccccc12,outcome,[1],inactive
same,outcome,[2],inactive
same,outcome,[3],inactive
same,outcome,[4],inactive
same,outcome,[5],inactive
same,outcome,[6],inactive
same,outcome,[7],inactive
same,outcome,[8],inactive
CC(C)[C@H](C(=O)OC(C#N)c1cccc(Oc2ccccc2)c1)c1ccc(OC(F)F)cc1 (some centres not stated),outcome,[1],inactive
same,outcome,[2],inactive
same,outcome,[3],inactive
same,outcome,[4],inactive
same,outcome,[5],inactive
same,outcome,[6],inactive
same,outcome,[7],inactive
same,outcome,[8],inactive
